PLK1 PBD block: blocks phosphopeptide binding to human PLK1 polo-box domain. AID 720504. Potency, µM, for the others: max response, negative = inhibition, hits mostly inhibitors. Plk1 PBD binding of FITC phosphopeptide, fluorescence polarization. actives 2.8% (n = 360,000); note: series mostly up to about 57 µM; nearly all actives have a fitted effect of over 65% in size
ALDH1A1 inh: ALDH1A1 (human) enzyme inhibition. P00352. Purified ALDH1A1, NADH fluorescence, propionaldehyde substrate. Potency, µM (doses to about 75.3 µM), for inactives: at the highest dose activity, negative = inhibition, actives largely listed as inhibitors. actives 7.3% (n = 220,000). AID 1030; active = well fitted inhibition curve with a large enough effect, not every such curve was filed as active; inconclusive = small, poorly fitted or top-dose-only effect, or another doubt; inactive = no such curve, though single readings can be large or run the other way;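 note: plate controls were no enzyme wells and a reference inhibitor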
Target sequence (P00352 whole entry, looked up): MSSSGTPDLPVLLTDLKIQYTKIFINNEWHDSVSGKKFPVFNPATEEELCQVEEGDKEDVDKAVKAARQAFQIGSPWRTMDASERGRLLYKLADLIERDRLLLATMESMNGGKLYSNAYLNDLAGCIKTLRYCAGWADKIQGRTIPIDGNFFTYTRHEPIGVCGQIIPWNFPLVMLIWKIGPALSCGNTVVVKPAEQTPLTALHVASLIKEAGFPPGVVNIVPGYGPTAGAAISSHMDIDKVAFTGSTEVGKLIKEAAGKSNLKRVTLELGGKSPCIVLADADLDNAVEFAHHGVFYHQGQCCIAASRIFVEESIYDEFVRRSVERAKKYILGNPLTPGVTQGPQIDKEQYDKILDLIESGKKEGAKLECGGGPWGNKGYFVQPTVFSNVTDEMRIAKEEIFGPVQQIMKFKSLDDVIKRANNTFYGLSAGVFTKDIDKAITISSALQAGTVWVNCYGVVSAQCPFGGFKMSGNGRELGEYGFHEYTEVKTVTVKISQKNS
Sfp inh: inhibitors of Bacillus subtilis Sfp phosphopantetheinyl transferase. Q9F4F7. Biochemical Sfp PPTase activity, qHTS. Potency, µM, without a hit: largest response in the series, negative = inhibition, usual class: inhibitors. actives 3.5% (n = 310,000). AID 1490;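 note: the enzyme is Sfp with the accession as filed and its product quenches rhodamine fluorescence; 0% = enzyme reaction without inhibitor and -100% = no enzyme wells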
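Sfp 15 nM + cpd, 15 min RT; start w/ rhodamine-CoA 5 uM, BHQ-2-YbbR 12.5 uM (final); 50 mM Hepes pH 7.6, 10 mM MgCl2, 0.01% NP-40, 0.01% BSA; read 525/598 nm at 0 and 30 min.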
RORgamma inh: blocks mouse ROR gamma transcriptional activity; Potency, µM (titrated, usually from 53.6 µM), without a hit: at the highest dose activity change, negative = inhibition, most hits filed as inhibitors; Drosophila S2 Gal4-RORgamma UAS-luciferase reporter, 20 h; AID 2551; P51450; actives 5.4% (n = 310,000); note: nearly all actives have a fitted effect of over 60% in size
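Luminescence from a UAS-regulated Photinus luciferase reporter in stably transfected Drosophila Schneider cells is measured; decreased signal marks ROR gamma inhibition. Fusion expression is induced by 700 uM copper sulfate for 20 hr.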
VP16 counter: inhibits Gal4-VP16 luciferase reporter, ROR gamma counter-screen | Drosophila S2 Gal4-VP16 UAS-luciferase, luminescence, 20 h | Potency, µM (series often up to 53.6 µM), for inactives: at the highest dose activity, negative = inhibition, hits mostly inhibitors | actives 3.5% (n = 310,000) | AID 2546;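 note: Gal4-VP16 expression switched on by copper sulfate through the metallothionein promoter; nearly all actives have a fitted effect of over 50% in size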
The depositor's hits bear a star; ? = inconclusive; . = not tested or not shown; [ ] = dose if it differs, or a comment. Sampled rows, rich in hits. Any-hit rate of the full collection: about 12%. Unless noted, calls come from the whole dose curve; as a rule, active = well fitted curve in the direction sought with a large enough effect; inconclusive = small, poorly fitted or top-dose-only effect, or another doubt; inactive = no such curve, though single readings can be large; an effect the other way counts as inactive or inconclusive. Unless noted, % is set by controls: 0 for no effect and ±100 for the full control effect; potency is the fitted concentration of half-maximal effect.

SMILES	PLK1 PBD block	ALDH1A1 inh	Sfp inh	RORgamma inh	VP16 counter
CCN(C(=O)COC(=O)CNC(=O)c1ccccc1C)C1=CCCCC1	-18%	.	.	.	.
Cc1ccc(C(=O)NCCN2C3=NC[C@@H](Cc4ccccc4)N3C[C@H]2Cc2ccc(O)cc2)cc1Br	1%	-14%	45µM*	18%	-13%
CCOc1ccc(N=C(NN)c2ccc3ccccc3n2)cc1	?	?	14µM*	10µM*	?
O=C(C[C@H]1C[C@@H]2c3cc(NC(=O)Nc4ccccc4)ccc3O[C@@H]2[C@@H](CO)O1)NCC1CC1	2%	.	.	.	.
CCc1nc2ccc(C(=O)Nc3cccc(NS(C)(=O)=O)c3)cn2c1N(C)C(=O)c1cccc(OC)c1	-3%	.	.	.	.
Cc1ccc(-c2n[nH]c(=S)n2/N=C/C=C/c2ccccc2[N+](=O)[O-])cc1	-21%	5%	?	4.5µM*	-24%
COc1cccc(C(=O)CN(C(=O)c2ccc(Cl)cc2Cl)N2C(=O)c3ccccc3C2=O)c1	-15%	16µM*	1%	-4%	9%
Cc1nc2cnc(N(C)C)nc2n(C)c1=O	.	?	16%	18%	-9%
COc1cc(CN2CCN(Cc3ccc(SC)cc3)CC2)cc(OC)c1O	-8%	?	56µM*	-2%	-3%
COC(=O)CSC1=C(C#N)C(c2ccc(C)cc2)C2=C(CCCC2=O)N1 (stereo not drawn)	-16%	?	56µM*	?	1%
COc1ccc(C/C(N)=N/OC(=O)c2ccc(Cl)cc2)cc1	-7%	16%	9%	24%	-13%
Cc1cc(/C=C2/NC(=O)NC2=O)c(C)n1-c1sc2c(c1C#N)CCCC2	-10%	13µM*	?	11µM*	0%
CCc1ccc2[nH]c(=O)c(C(c3nnnn3Cc3ccccc3)N3CCOCC3)cc2c1 (stereo not drawn)	-4%	2%	7%	-1%	-7%
CC1CCCC(C)N1C(=O)Cn1c(SCC(=O)Nc2ccc3c(c2)OCO3)nc2ccccc21 (stereo not drawn)	2%	5µM*	1%	11%[10 µM]	-10%
COc1cc(NC(=O)CSc2ncnc3c2cnn3Cc2ccccc2)cc(OC)c1	-7%	?	24%	1%	6%
O=C(CN1CCC(n2nnc3cc(F)ccc32)CC1)NCc1ccco1	-10%	14µM*	56µM*	?	-1%
O=C(N/N=C1\CCc2ccccc21)c1ccc(O)cc1	5%	?	-1%	25%	-1%
Cc1cc(C2(c3cc(C)c(O)cc3C)OS(=O)(=O)c3ccccc32)c(C)cc1O	.	28µM*	.	-4%	-12%
CCOc1ccc(NC(=S)N(CCc2ccncc2)C(C)C)cc1	-2%	-13%	50µM*	9%	-13%
O=[N+]([O-])c1ccc(O)c(-c2cc(C(F)(F)F)nc(-c3ccccc3)n2)c1	-16%	.	-1%	1.1µM*	2.8µM*
COc1ccccc1-c1ccc(/C=C2/C=C(CC(C)C)OC2=O)o1	-18%	?	50µM*	-1%	1%
CCOc1ccc(CCNC(=O)/C=C/c2ccco2)cc1OCC	-24%	.	-29%	-11%	16%
Cc1ccccc1NC1=C/C(=N\S(=O)(=O)c2ccc(C(=O)O)cc2)c2ccccc2C1=O	-28%	.	-28%	?	?
CC(C)=NNc1nc(-c2ccc([N+](=O)[O-])cc2)cs1	-8%	-3%	-22%	-3%	2%
N#CC(=Cc1ccc(O)cc1)C(N)=C(C#N)C#N	9%	.	.	.	.
SMILES	PLK1 PBD block	ALDH1A1 inh	Sfp inh	RORgamma inh	VP16 counter
CSc1nc(N(C)NC(=O)c2ccc(Cl)cc2)c2ccccc2n1	3%	12%	50µM*	-18%	-3%
CN(C)C(=S)Nc1cccc(C(F)(F)F)c1	-12%	.	13%	-37%	4%
C#CCOC(=O)c1ccccc1C(=O)n1nnc2ccccc21	-24%	8%	-10%	18µM*	?
N#CC(C#N)=C1C=CC=CN1/C(=C\c1ccco1)C(=O)c1ccc(Br)cc1	3µM*	?	8.9µM*	3.5µM*	1.3µM*
O=c1c2ccccc2nc(-c2cccc(Cl)c2)n1O	-12%	13%	13%	1%[0.365 µM]	.
c1ccc(NC2=Nc3ccccc3CS2)cc1	0%	-1%	21%	-2%	?
Cc1cc(NC(=O)CSc2nnnn2-c2ccccc2C)no1	-4%	.	4%	-31%	-20%
COc1ccc(C(=O)NNC(=S)NC2CCCCC2)cc1OC	-13%	11%	12%	7.9µM*	?
Cc1ccc(C(=O)NCc2ccc3c(c2)OCO3)o1	-7%	.	8%	0%[1.91 µM]	-11%
C=CCNC(=O)c1ccccc1NC(=O)c1ccccc1	0%	11%	-5%	18%	-5%
CC(C)(C)c1ccc(C(=O)NCCOc2ccccc2)cc1	-21%	.	-5%	8.9µM*	?
O=c1[nH]cnc2scc(-c3ccc(Br)cc3)c12	-13%	9%	8%	-7%	2%
O=C(Oc1c(CN2CCOCC2)cc(Cl)c2cccnc12)c1ccc(F)cc1	1%	?	-10%	-5%	-15%
CC(=O)c1cccc(NC(=O)Cc2ccc3c(c2)CCCC3)c1	?	13µM*	-25%	?	0%
CCc1nc2c(OCc3ccccc3)cccn2c1N(Cc1ccccc1)C(C)=O	-9%	.	.	.	.
COCC1CCN(Cc2nc(-c3cccs3)no2)C1 (stereo not drawn)	?	28µM*	?	5%	-10%
Cc1ccc(C(=O)/C=C/C(=O)c2ccc(C)cc2)cc1	1.7µM*	0.89µM*	3.2µM*	5µM*	?
C=CCOc1ccccc1C1C2=C(CC(C)(C)CC2=O)Nc2c1c(=O)n(C)c(=O)n2C (stereo not drawn)	-11%	?	8%	11%	-9%
O=c1c2c(nc3cc(-c4cccc(Cl)c4)[nH]n13)CCC2	-6%	-8%	11%	?	-26%
CC(=O)c1ccc(N(C)C)cc1	-1%	10%	9%	6%	15%
CC1(Cc2ccccc2F)C(=O)Nc2c(Cl)ccc(Cl)c21 (stereo not drawn)	2%	.	.	.	.
Cc1nn(CC(=O)NC2C(=O)N3C(C(=O)O)=C(CSc4nnnn4C)CSC23)cc1Br (stereo not drawn)	-11%	1%	?	-7%	-12%
COc1ccc(C2NC(=S)NC(O)(C(F)(F)F)C2C(=O)c2cccs2)cc1 (stereo not drawn)	-9%	10µM*	14%	-3%	0%
CCCCCCCCN1C(=O)[C@H](CC(=O)N2CCN(C(=O)C3CC3)CC2)C[C@@]2(C(=O)OC)CC(C)(C)CC=C12	-19%	.	.	.	.
COc1ccc(C(=O)NNC2CC(=O)N(Cc3ccc(Cl)cc3)C2=O)cc1OC (stereo not drawn)	-9%	8%	15%	?	7.1µM*
SMILES	PLK1 PBD block	ALDH1A1 inh	Sfp inh	RORgamma inh	VP16 counter
COc1cccc(C(O)c2nc(-c3ccc4ccccc4c3)cs2)c1 (stereo not drawn)	-1%	.	.	.	.
CC1(C(=O)O)CCC2(C)CCC3(C)C(=CC(=O)C4C5(C)CCC(O)C(C)(C)C5CCC43C)C2C1 (stereo not drawn)	.	.	3%	-1%	-6%
O=c1cc(-c2ccco2)oc2c1ccc1ccccc12	-15%	?	-4%	10%	-3%
CC(Cc1ccccc1)NC(=O)CSc1nc2nc3c(cc2c(=O)n1-c1ccccc1)COC(C)(C)C3 (stereo not drawn)	-9%	1.6µM*	10%	-5%	-9%
CC(=O)c1c(O)cccc1O	.	.	25µM*	?	-4%
Cn1ncc(Br)c1C(=O)Nc1ccc(F)cc1F	-7%	8%	13%	-22%	-5%
CCOC(=O)c1c(C)n(C)c2ccc(OC)c(NC(=O)CN3CCN(Cc4ccccc4)CC3)c12	1%	-1%	3%	-17%	8%
